# This is a sample that favours compounds with a hit; in the whole collection about 6.9% have one here.
# PLK1 PBD block: qHTS for Inhibitors of PLK1-PDB (polo-like kinase 1 - polo-box domain): Primary Screen; Serine/threonine-protein kinase PLK1 (Homo sapiens), P53350; Plk1 PBD binding of FITC phosphopeptide, fluorescence polarization; Potency, µM, without a hit: max response, negative = inhibition, most hits filed as inhibitors; hit rate 2.8% among 360,000; further: series mostly up to about 57 µM; on the % scale 0 is the no-effect control and ±100 the full control effect; nearly all actives have a fitted effect of over 65% in size
# JMJD2A Tudor: qHTS Assay for Inhibitors of JMJD2A-Tudor Domain | Lysine-specific demethylase 4A (Homo sapiens), O75164 | AlphaScreen JMJD2A-Tudor / H3K4me3 peptide binding | Potency, µM (top dose mostly 114 µM), for the others: top-dose activity change, negative = inhibition, hits mostly inhibitors | hit rate 4.4% among 390,000; further: on the % scale 0 is the no-effect control and ±100 the full control effect; nearly all actives have a fitted effect of over 50% in size
# Target sequence (O75164 whole entry, looked up, the tested form may be a part): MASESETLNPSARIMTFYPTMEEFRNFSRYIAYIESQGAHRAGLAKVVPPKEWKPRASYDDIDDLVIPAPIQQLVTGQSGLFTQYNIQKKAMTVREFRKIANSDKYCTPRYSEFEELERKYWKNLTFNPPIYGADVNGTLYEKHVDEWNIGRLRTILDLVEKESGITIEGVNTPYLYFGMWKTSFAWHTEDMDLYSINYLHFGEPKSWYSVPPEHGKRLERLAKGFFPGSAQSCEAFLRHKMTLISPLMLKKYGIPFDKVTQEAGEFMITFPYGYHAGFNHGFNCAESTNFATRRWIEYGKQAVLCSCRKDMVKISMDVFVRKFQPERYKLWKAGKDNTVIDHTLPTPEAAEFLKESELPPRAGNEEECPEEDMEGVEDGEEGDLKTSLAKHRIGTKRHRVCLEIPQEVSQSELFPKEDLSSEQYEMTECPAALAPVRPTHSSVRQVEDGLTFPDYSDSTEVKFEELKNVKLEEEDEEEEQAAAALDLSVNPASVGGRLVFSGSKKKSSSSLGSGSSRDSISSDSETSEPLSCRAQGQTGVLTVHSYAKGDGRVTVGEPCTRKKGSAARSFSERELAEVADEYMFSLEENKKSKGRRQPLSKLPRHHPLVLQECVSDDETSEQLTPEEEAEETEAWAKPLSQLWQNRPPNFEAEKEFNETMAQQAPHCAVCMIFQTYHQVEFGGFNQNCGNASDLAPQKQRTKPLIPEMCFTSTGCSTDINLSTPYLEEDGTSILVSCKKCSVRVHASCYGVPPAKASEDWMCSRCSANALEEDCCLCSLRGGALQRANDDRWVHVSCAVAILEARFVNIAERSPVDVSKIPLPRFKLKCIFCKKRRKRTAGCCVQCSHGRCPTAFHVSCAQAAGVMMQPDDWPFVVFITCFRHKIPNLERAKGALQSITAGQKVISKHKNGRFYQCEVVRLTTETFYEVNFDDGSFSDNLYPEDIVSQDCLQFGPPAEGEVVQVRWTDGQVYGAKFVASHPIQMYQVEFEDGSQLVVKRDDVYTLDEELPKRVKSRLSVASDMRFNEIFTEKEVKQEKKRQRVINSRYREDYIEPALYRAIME
# VDR inh: Inhibitors of the vitamin D receptor (VDR): qHTS. VDR-SRC2-3 peptide fluorescence polarization, 2 h. Potency, µM, for inactives: max response, negative = inhibition, usual class: inhibitors. hit rate 0.93% among 400,000. AID 504847, 2011; further: on the % scale 0 is the no-effect control and ±100 the full control effect
#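 Inhibition of the VDR/SRC2-3 peptide interaction is quantified by fluorescence polarization. Compounds (23 nl, pintool) incubate with the reagents for 2 hours at ambient room temperature.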
# L3MBTL1 block: qHTS Assay for the Inhibitors of L3MBTL1; Lethal(3)malignant brain tumor-like protein 1 (Homo sapiens), Q9Y468; AlphaScreen L3MBTL1–H3K9me1 peptide binding; Potency, µM (top dose mostly 57.1 µM), for the others: top-dose activity, negative = inhibition, most hits filed as inhibitors; hit rate 0.66% among 230,000; AID 485360, 2010; further: on the % scale 0 is the no-effect control and ±100 the full control effect; nearly all actives have a fitted effect of over 60% in size
#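 L3MBTL1 50 nM + b-AHA-H3(1-15)K9me1 75 nM, 30 min RT; compound added, 30 min RT; streptavidin donor/Ni-chelate acceptor beads 10 ug/mL each final, 30 min RT dark; AlphaScreen read.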
# BAZ2B block: qHTS Assay for Inhibitors of BAZ2B; AlphaScreen BAZ2B-H3K14Ac peptide displacement; Bromodomain adjacent to zinc finger domain protein 2B (Homo sapiens), Q9UIF8; hit rate 4.4% among 360,000; Potency, µM (highest dose often 114 µM), for the others: at the top dose activity change, negative = inhibition, hits mostly inhibitors; further: on the % scale 0 is the no-effect control and ±100 the full control effect; nearly all actives have a fitted effect of over 60% in size
#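 Multi-concentration screen (max 110 uM) measuring displacement of acetylated histone H3 peptide from BAZ2B by AlphaScreen, using 50 nM protein, 50 nM peptide and 10 ug/mL streptavidin donor plus Ni-chelate acceptor beads.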
# HP1b binding inh: HTS for Inhibitors of HP1-beta Chromodomain Interactions with Methylated Histone Tails | AID 540317, 2011 | hit rate 0.56% among 390,000 | Potency, µM (titrated, usually from 114 µM), without a hit: at the highest dose activity change, negative = inhibition, most hits filed as inhibitors | AlphaScreen HP1-beta / biotin-H3K9me3 peptide binding; further: nearly all actives have a fitted effect of over 70% in size
#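 HP1-beta protein (50 nM final) preincubated 30 min at room temperature with biotinylated H3(1-18)K9me3 peptide (50 nM) in PBS pH 7.4, 0.01% Tween-20, then compound added for 30 min. AlphaScreen streptavidin donor/nickel chelate acceptor beads (10 ug/mL final), 30 min dark, luminescence read.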
# Starred values were filed as active, the others as inactive; ? = inconclusive; / = not tested or not shown; [ ] = remark or other dose. The call rests on the fitted dose curve; in most records, active means well fitted curve in the direction sought with a large enough effect; inconclusive means small, poorly fitted or top-dose-only effect, or another doubt; inactive means no such curve, though single readings can be large; an effect the other way counts as inactive or inconclusive. Potency means the concentration at half of the fitted maximal effect.
SMILES,PLK1 PBD block,JMJD2A Tudor,VDR inh,L3MBTL1 block,BAZ2B block,HP1b binding inh
CCC(CO)Oc1cc(NCc2ccc(OC)cc2)c2ncn(C(C)C)c2c1 (stereo not drawn),2.4%,-36.0%,-22.6%,-7.2%,?,-7.4%
CCOc1ccccc1CNC(=O)CN1C(=O)CCCc2ccccc21,/,-9.6%,25.4%,/,-16.9%,23.3%
O=C(COC(=O)c1cccc2c1C(=O)c1ccccc1C2=O)NC1CCCCC1,-7.6%,39.8µM*,-8.0%,-13.5%,39.8µM*,?
O=C1CCc2cc(S(=O)(=O)NC(C(=O)Nc3ccc(F)cc3)c3ccccc3)ccc2N1 (stereo not drawn),/,-9.1%,-17.8%,/,-17.6%,?
O=[N+]([O-])c1cccc(-c2nc(-c3cccs3)c(-c3cccs3)[nH]2)c1,-22.7%,-23.7%[11.4 µM],2.7%,-8.3%,?,?
O=C(Nc1ccc2oc(-c3ccncc3)nc2c1)c1ccc(F)cc1,-22.6%,?,-5.3%,/,50.1µM*,143.3%
Fc1ccc(-n2c(-c3ccc4ccccc4n3)n[nH]c2=S)cc1,-9.9%,-31.5%,-17.1%,3.1%,-9.1%,21.3%
COC(=O)c1ccc(NC2c3ncccc3C(=O)N2Cc2cccs2)cc1 (stereo not drawn),-20.8%,-7.7%,-10.7%,/,-2.9%,24.1%
CN(C)c1ccc(N=Nc2ccccc2C(=O)OCC(=O)N(C)C2CCCCC2)cc1,0.8%,?,-17.6%,28.2µM*,8.91µM*,-24.2%
COCCn1c(=S)[nH]c2cc(OC)c(OC)cc2c1=O,-12.1%,89.1µM*,11.0%,9.1%,-7.4%,19.0%
CCCCn1c(SCC(=O)OCC)nc2c1c(=O)[nH]c(=O)n2C,26.7µM*,-18.3%,-3.2%,8.0%,8.3%,-9.7%
COc1ccc(S(=O)(=O)NC(=O)C2(C)CCN2C(=O)C(C)(C)c2ccccc2)cc1 (stereo not drawn),-8.5%,/,/,/,/,/
Cc1ccc(S(=O)(=O)c2nc(S(=O)(=O)CCO)sc2N2CCOCC2)cc1,29.9µM*,-30.5%,-18.3%,/,-13.0%,18.5%
CCS(=O)(=O)N1CCN(Cc2ccc([N+](=O)[O-])cc2)CC1,2.2%,5.62µM*,8.1%,-3.9%,50.1µM*,?
c1ccc(Nc2nc(-c3ccoc3)nc3ccccc23)cc1,/,/,28.2µM*,/,/,/
COc1cc2cc(C(=O)NC(C)c3cccc4ccccc34)c(N)nc2cc1OC (stereo not drawn),-4.2%,/,/,/,/,/
CC1CN(C(=O)COc2coc(CN3CCc4ccccc4C3)cc2=O)CC(C)O1 (stereo not drawn),-3.5%,-0.7%,-23.4%,9.1%,-3.9%,38.2%
O=C(NCCCc1ccccc1)c1ccc(F)cc1,-5.4%,2.1%,-3.9%,5.5%,9.6%,67.0%
COc1cc(Cl)c(C)cc1NC(=O)Cn1c(C)c2cnn(-c3ccccc3)c(=O)c2c1C,/,-7.4%,1.7%,/,-1.3%,-2.3%
CCCn1c(-c2ccc(S(=O)(=O)N3CCOCC3)cc2)csc1=Nc1ccc(OCC)cc1,/,?,17.1%,/,?,?
Cc1cccc(-c2ncc(CN3CCN(CC(C)C)C(CCO)C3)cn2)c1 (stereo not drawn),-4.1%,17.8µM*,-2.6%,4.2%,-19.0%,10.6%
CC(C)[C@H]1COCCS(=O)(=O)N1Cc1ccccc1-c1ccc(C(C)(C)C)cc1,-5.6%,-4.1%,-4.4%,0.7%,/,81.8%
Cc1cc(N)n(-c2ccccn2)n1,9.6%,-1.4%,3.3%,-8.4%,-13.1%,9.4%
CN(C)c1cc(Cl)c2nonc2c1N,-18.4%,?,?,31.6µM*,50.1µM*,?
Cc1cc(O)ccc1Nc1nc2ccccc2nc1Nc1ccc(O)cc1C,?,89.1µM*,-6.5%,-11.0%,50.1µM*,-17.3%
SMILES,PLK1 PBD block,JMJD2A Tudor,VDR inh,L3MBTL1 block,BAZ2B block,HP1b binding inh
O=C(CNCc1ccco1)Nc1ccc(Oc2ccccc2)cc1,-14.0%,17.8µM*,-8.6%,/,50.1µM*,7.4%
O=C(Cc1ccsc1)Nc1ccc(S(=O)(=O)C(F)F)cc1,-2.3%,-8.3%,11.5%,11.1%,/,6.1%
COc1ccc(C2NCCc3c2[nH]c2ccccc32)cc1COc1ccc(F)cc1 (stereo not drawn),-14.5%,39.8µM*,-4.6%,-13.6%,35.5µM*,?
O=C(Cn1cc(COc2c(F)c(F)cc(F)c2F)nn1)c1ccc(O)cc1,?,39.8µM*,-4.2%,/,/,64.1%
CCOc1ccc(OCC)c(NS(=O)(=O)c2cccc3nsnc23)c1,0.5%,?,28.6%,/,50.1µM*,?
O=S(=O)(NC1CCC(CNS(=O)(=O)c2c(F)cccc2F)CC1)c1ccc2c(c1)OCCO2 (stereo not drawn),/,/,/,0.8%,12.0%,/
Cc1ccc(NC(=O)Cc2ccc(-n3cccc3)cc2)c(C)c1,-15.8%,-35.8%[57.1 µM],-2.5%,?,50.1µM*,8.9%
COC(=O)c1ccc(CNC(=O)c2ccc(COc3ccccc3)cc2)cc1,-5.7%,-7.7%,-2.7%,0.0%,0.1%,38.7%
S=c1[nH]nc(C2CCCCC2)n1/N=C/C(Cl)=C\c1ccccc1,-23.1%,?,-25.7%,0.1%,-2.8%,-9.2%
O=C(O)Cn1c(=S)sc2ccccc21,-19.9%,-5.2%,-18.6%,4.3%,89.1µM*,24.3%
COc1cc(/C=C(/C#N)c2nc3ccccc3[nH]2)ccc1OCC(=O)Nc1ccccc1C(C)C,-4.7%,-15.7%,0.3%,-6.1%,50.1µM*,18.3%
O=C(NC(=S)Nc1ccc(O)cc1)c1ccccc1Cl,0.5%,-17.8%,-4.0%,-15.3%,?,32.9%
O=S(=O)(c1ccc2c(c1)OCCO2)N1CCN(S(=O)(=O)c2ccc(F)cc2F)CC1,/,-19.9%,/,/,/,/
CC(=O)Nc1ccc(Nc2nc(-c3sc(NC(C)=O)nc3C)cs2)cc1,23.8µM*,?,31.6µM*,2.2%,50.1µM*,-12.6%
Cc1c(Cl)cccc1-n1c(-c2cccnc2)n[nH]c1=S,-5.2%,35.5µM*,-8.4%,-11.6%,-1.5%,43.4%
Fc1ccccc1-c1n[nH]c(=S)n1/N=C/c1c[nH]c2ccccc12,?,35.5µM*,1.4%,/,?,-3.0%
